Screens: PubChem BioAssay, National Center for Advancing Translational Sciences (NCATS)
In the library only some 19% were active in any assay of this set; here they are far more common.
IL-1B inflam inh = inhibitors of inflammasome signaling (IL-1 beta secretion). THP-1 LPS/ATP IL-1B secretion, AlphaLISA, 16 h; active compounds read low. activity change, % at 57.5 µM. 360,000 compounds, 4.7% hits. AID 743279; in the data active = activity change below about -50%; inconclusive = mostly about -30% to -49%; note: % is set by controls: 0 for no effect and ±100 for the full control effect
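THP-1 cells pretreated 1 hr with compounds (up to 57.5 uM final), then stimulated with LPS (250 ng/mL final) plus ATP (1.25 mM final); secreted IL-1B measured by AlphaLISA after 16 hr, decreased signal indicating inhibition.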
HepG2 viability = counter-screen for TGF-b inhibitors: cytotoxicity in HepG2 cells; HepG2 CAGA-GFP viability, ATP luminescence, 18 h; Potency, µM (doses to about 46.1 µM), for inactives: at the highest dose activity change, negative = cytotoxicity, usual class: cytotoxic; 410,000 compounds, 0.76% hits; note: potency is the fitted concentration of half-maximal effect
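CellTiter-Glo luminescence gave cytotoxicity after 18 hours at 37 degrees C. The cells were HepG2 CAGA-GFP in 1% FBS DMEM, stimulated with 500 pg/mL TGF-beta after compound addition. %Activity was normalised to no-cell wells (complete cell-killing) and DMSO (no toxicity), and curves were fitted and classified.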
TDP1 cell CPT = DT40-hTDP1 cell growth loss with CPT | AID 686979 | Potency, µM (top dose mostly 46.2 µM), inactives show at the top dose activity change, negative = growth inhibition, hits mostly inhibitors | 420,000 compounds, 12% hits | chicken DT40 Tdp1-/-;hTDP1 cells + 20 nM CPT, ATP luminescence, 48 h; note: potency is the fitted concentration of half-maximal effect; % is set by controls: 0 for no effect and ±100 for the full control effect; nearly all actives have a fitted effect of over 55% in size
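Cell growth measured by CellTiter-Glo luminescence after a minimum 48 h, 37 C compound exposure with 20 nM CPT in Tdp1-knockout DT40 cells stably expressing hTDP1, seeded 400/well; qHTS titration format.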
TDP1 cell noCPT = qHTS for Inhibitors of human tyrosyl-DNA phosphodiesterase 1 (TDP1): qHTS in cells in absence of CPT | 420,000 compounds, 15% hits | DT40 Tdp1-/- hTDP1 cells, no CPT, ATP luminescence, 48 h | Potency, µM (doses to about 46.2 µM), for inactives: top-dose activity change, negative = growth inhibition, actives largely listed as inhibitors; note: potency is the fitted concentration of half-maximal effect; % is set by controls: 0 for no effect and ±100 for the full control effect; nearly all actives have a fitted effect of over 55% in size
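Chicken DT40 Tdp1-/- cells complemented with human TDP1, screened without camptothecin (DMSO vehicle only), 400 cells/well. Compounds pin-transferred, cells incubated at 37 °C for at least 48 hr. Growth read as ATP-dependent luminescence (CellTiter-Glo, 30 min at RT).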
TDP1 block = TDP1 (human) enzyme inhibition; recombinant TDP1, AlphaScreen DNA substrate cleavage; Potency, µM (highest dose often 130 µM), inactives show at the top dose activity change, negative = inhibition, hits mostly inhibitors; 350,000 compounds, 0.28% hits; AID 485290; note: potency is the fitted concentration of half-maximal effect; % is set by controls: 0 for no effect and ±100 for the full control effect; nearly all actives have a fitted effect of over 40% in size
Target sequence (Q9NUW8 whole entry, looked up): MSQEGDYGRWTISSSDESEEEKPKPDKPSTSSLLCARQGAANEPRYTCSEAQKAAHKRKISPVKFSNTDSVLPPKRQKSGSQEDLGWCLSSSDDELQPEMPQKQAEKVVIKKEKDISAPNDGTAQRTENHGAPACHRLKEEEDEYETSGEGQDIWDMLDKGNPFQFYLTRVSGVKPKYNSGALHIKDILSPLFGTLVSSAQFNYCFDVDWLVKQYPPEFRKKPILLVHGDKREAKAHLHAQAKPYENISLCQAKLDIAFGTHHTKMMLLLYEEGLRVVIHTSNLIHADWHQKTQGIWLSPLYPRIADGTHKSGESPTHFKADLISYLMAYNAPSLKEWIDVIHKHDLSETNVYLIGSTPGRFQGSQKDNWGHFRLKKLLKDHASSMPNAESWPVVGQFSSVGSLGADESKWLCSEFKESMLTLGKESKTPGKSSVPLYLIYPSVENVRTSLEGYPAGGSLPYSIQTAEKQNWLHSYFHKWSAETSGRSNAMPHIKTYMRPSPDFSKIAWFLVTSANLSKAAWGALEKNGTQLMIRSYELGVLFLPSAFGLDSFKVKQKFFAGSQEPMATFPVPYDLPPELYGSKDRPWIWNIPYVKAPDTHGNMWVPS
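Recombinant E. coli-expressed Tdp1 (1 nM) preincubated with compound 15 min at RT, then 5'-biotin/3'-phosphotyrosine-FITC DNA substrate (15 nM) added for 5 min. AlphaScreen beads (10 ug/ml) added, 10 min RT; tyrosine-FITC cleavage read as signal loss.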
TGFb inhibitor = TGF-b pathway inhibition. HepG2 CAGA-GFP TGF-b/SMAD3 reporter, GFP fluorescence, 18 h; TGF-beta stimulated, 500 pg/mL final. Potency, µM (top dose mostly 46.1 µM), for inactives: at the top dose activity, negative = inhibition, hits mostly inhibitors. 410,000 compounds, 1.2% hits. AID 588855; note: potency is the fitted concentration of half-maximal effect; % is set by controls: 0 for no effect and ±100 for the full control effect; nearly all actives have a fitted effect of over 65% in size
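GFP signal (ex488/em500-530) from TGF-beta-stimulated HEPG2 CAGA-GFP cells, 500 pg/mL final, 18 h at 37 degrees C in DMEM plus 1% FBS, normalized to unstimulated and DMSO-stimulated controls.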
Numbers without * were called inactive; [ ] = another dose, or the depositor's remark. Unless noted, calls come from the whole dose curve; as a rule, active = well fitted curve in the direction sought with a large enough effect; inconclusive = small, poorly fitted or top-dose-only effect, or another doubt; inactive = no such curve, though single readings can be large; an effect the other way counts as inactive or inconclusive.

What do the screens show for `COc1ccc2c(Sc3ccc(C)cc3)c(C(=O)NCc3ccc(F)cc3)[nH]c2c1`?
HepG2 viability: 0.3%; TDP1 cell CPT: inconclusive; TDP1 cell noCPT: inconclusive; TDP1 block: 0.0%; TGFb inhibitor: 1.1%

How did O=C(Nc1ccc2c(c1)OCCO2)c1c(F)c(F)c(F)c(F)c1F do in these assays?
IL-1B inflam inh: -14.0; HepG2 viability: -9.5%; TDP1 cell CPT: 18.4µM*; TDP1 cell noCPT: inconclusive; TDP1 block: 1.1%; TGFb inhibitor: -0.1%

What do the screens show for `O=S(=O)(c1cccc(C(F)(F)F)c1)N1CCN(C(=S)NCc2ccco2)CC1`?
IL-1B inflam inh: -1.6; HepG2 viability: -0.7%; TDP1 cell CPT: -26.4%; TDP1 cell noCPT: inconclusive; TDP1 block: 8.5%; TGFb inhibitor: -0.3%

What do the screens show for `CCC(C)c1ccccc1NC(=O)C(C)N(C)Cc1cccc(OC)c1` (configuration not stated)?
IL-1B inflam inh: -5.9; HepG2 viability: -7.1%; TDP1 cell CPT: inconclusive; TDP1 cell noCPT: 16.4µM*; TDP1 block: -11.3%; TGFb inhibitor: inconclusive

Results for Cc1nc(NC(=O)c2cc3c(C)nn(-c4ccccc4)c3s2)sc1C(=O)Nc1ccccc1 ?
IL-1B inflam inh: 20.9; HepG2 viability: -2.0%; TDP1 cell CPT: inconclusive; TDP1 cell noCPT: 20.6µM*; TDP1 block: 5.9%; TGFb inhibitor: -4.7%

Results for c1ccc(CCNc2nc(-c3ccncc3)nc3ccccc23)cc1 ?
IL-1B inflam inh: -6.1; HepG2 viability: -59.9%; TDP1 cell CPT: 20.6µM*; TDP1 cell noCPT: 18.4µM*; TDP1 block: 5.6%; TGFb inhibitor: 0.0%

How did Cc1cccc(NC(=S)N(CCCN2CCOCC2)C(C)c2cc3ccccc3o2)c1C (configuration not stated) do in these assays?
IL-1B inflam inh: 6.7; HepG2 viability: -24.9%; TDP1 cell CPT: -17.7%; TDP1 cell noCPT: -22.1%; TDP1 block: 4.9%; TGFb inhibitor: -23.5%

Results for CSCCC(NS(=O)(=O)c1ccc2c(c1)oc(=O)n2C)C(=O)NCCc1ccc(C)cc1 (configuration not stated) ?
HepG2 viability: -7.8%; TDP1 cell CPT: -7.5%; TDP1 cell noCPT: -9.0%; TDP1 block: 2.8%; TGFb inhibitor: -0.1%

Results for COC(=O)[C@]12CCCCC=C1N(Cc1ccc(Cl)cc1Cl)C(=O)[C@H](CC(=O)NCC13CC4CC(CC(C4)C1)C3)C2 ?
IL-1B inflam inh: 24.3; TDP1 cell CPT: 1.8%; TDP1 cell noCPT: -17.6%

Results for CC(C)(C)OC(=O)N(CCc1ccccc1)Cc1ccccc1OCc1cccc(NC(=O)C2CC2)c1 ?
IL-1B inflam inh: -8.5; HepG2 viability: -3.5%; TDP1 cell CPT: inconclusive; TDP1 cell noCPT: inconclusive; TGFb inhibitor: -19.4%

How did COc1ccccc1N(CC(=O)Nc1ccc(Br)cc1F)S(=O)(=O)c1cccs1 do in these assays?
IL-1B inflam inh: -54.5*; HepG2 viability: 4.7%; TDP1 cell CPT: inconclusive; TDP1 cell noCPT: inconclusive; TDP1 block: -9.6%; TGFb inhibitor: inconclusive

Results for C/C(=N\NC(=S)NC(C)C)c1cccc([N+](=O)[O-])c1 ?
IL-1B inflam inh: -7.0; HepG2 viability: -16.7%; TDP1 cell CPT: 0.92µM*; TDP1 cell noCPT: 0.92µM*; TDP1 block: 0.0%; TGFb inhibitor: inconclusive

How did Cc1ccccc1OC1C(=O)N(CC2CCCO2)C1c1ccc2c(c1)OCO2 (configuration not stated) do in these assays?
IL-1B inflam inh: 0.6; HepG2 viability: 14.5%; TDP1 cell CPT: 14.6µM*; TDP1 cell noCPT: 13µM*; TDP1 block: 5.1%; TGFb inhibitor: -3.6%

Results for Cc1ccc(C(=O)N(Cc2cc3cccc(C)c3nc2N2CCC(O)CC2)C2CC2)cc1 ?
TDP1 cell CPT: -1.0%[9.04 µM]; TDP1 cell noCPT: 13µM*
